# Data reported in the supplement of paper PMC4466140.
# Experiments:
# Test in all cases: SPOT peptide array binding signal intensity (averaged, normalized) (arbitrary units (background-subtracted, floor 0; scale differs between SH3 domains)); higher = stronger binding of the SH3 domain to the peptide
# CaNbp2 = biological target: CaNbp2
# Outline: (§1)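 GST-fused SH3 domains, from four yeast species, were produced in E. coli BL21(DE3) and captured on glutathione Sepharose. Membranes of cellulose carrying synthetic 15-mer peptides, in which cysteines had been replaced by serines, were exposed to each domain at 10 μg/ml overnight at 4°C in TBS-based blocking buffer. After anti-GST antibody, an HRP anti-mouse secondary and luminol, spots were imaged and quantified using Genespotter. Binding signal is normalized and background-subtracted spot intensity, averaged over replicates, in arbitrary units that differ between domains.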
# CaRvs167 = biological target: CaRvs167
# Outline: as §1
# CaRvs167-3 = biological target: CaRvs167-3
# Outline: as §1
# CaSho1 = biological target: CaSho1
# Outline: as §1
# CaSla1-D1-D2 = biological target: CaSla1-D1-D2
# Outline: as §1
# CaSla1-D3 = biological target: CaSla1-D3
# Outline: as §1
# ScAbp1 = biological target: ScAbp1
# Outline: as §1
# ScBbc1 = biological target: ScBbc1
# Outline: as §1
# ScBem1-D1 = biological target: ScBem1-D1
# Outline: as §1
# ScBzz1-D1 = biological target: ScBzz1-D1
# Outline: as §1
# ScBzz1-D2 = biological target: ScBzz1-D2
# Outline: as §1
# ScCyk3 = biological target: ScCyk3
# Outline: as §1
# ScFus1 = biological target: ScFus1
# Outline: as §1
# ScHof1 = biological target: ScHof1
# Outline: as §1
# ScHse1 = biological target: ScHse1
# Outline: as §1
# ScLsb1 = biological target: ScLsb1
# Outline: as §1
# ScLsb2 = biological target: ScLsb2
# Outline: as §1
# ScLsb3 = biological target: ScLsb3
# Outline: as §1
# ScLsb4 = biological target: ScLsb4
# Outline: as §1
# ScMyo3 = biological target: ScMyo3
# Outline: as §1
# ScMyo5 = biological target: ScMyo5
# Outline: as §1
# ScNbp2 = biological target: ScNbp2
# Outline: as §1
# ScPex13 = biological target: ScPex13
# Outline: as §1
# ScRvs167 = biological target: ScRvs167
# Outline: as §1
# ScSho1 = biological target: ScSho1
# Outline: as §1
# ScSla1-D1-D2 = biological target: ScSla1-D1-D2
# Outline: as §1
# ScSla1-D3 = biological target: ScSla1-D3
# Outline: as §1
# SpAbp1-D1 = biological target: SpAbp1-D1
# Outline: as §1
# SpBbc1 = biological target: SpBbc1
# Outline: as §1
# SpBzz1-D1 = biological target: SpBzz1-D1
# Outline: as §1
# SpBzz1-D2 = biological target: SpBzz1-D2
# Outline: as §1
# SpCyk3 = biological target: SpCyk3
# Outline: as §1
# SpHof1 = biological target: SpHof1
# Outline: as §1
# SpHof1-2 = biological target: SpHof1-2
# Outline: as §1
# SpHof1-3 = biological target: SpHof1-3
# Outline: as §1
# SpHse1 = biological target: SpHse1
# Outline: as §1
# SpLsb1 = biological target: SpLsb1
# Outline: as §1
# SpLsb4 = biological target: SpLsb4
# Outline: as §1
# SpMyo1 = biological target: SpMyo1
# Outline: as §1
# SpNbp2 = biological target: SpNbp2
# Outline: as §1
# SpPex13 = biological target: SpPex13
# Outline: as §1
# SpRvs167 = biological target: SpRvs167
# Outline: as §1
# SpSla1-D1-D2 = biological target: SpSla1-D1-D2
# Outline: as §1
# SpSla1-D3 = biological target: SpSla1-D3
# Outline: as §1
binder,measurement,setting,value
SGVRLPAPPPPPRRG,SPOT peptide array binding signal intensity,CaNbp2,216
same,SPOT peptide array binding signal intensity,CaRvs167,1350
same,SPOT peptide array binding signal intensity,CaRvs167-3,10.2
same,SPOT peptide array binding signal intensity,CaSho1,34
same,SPOT peptide array binding signal intensity,CaSla1-D1-D2,3580
same,SPOT peptide array binding signal intensity,CaSla1-D3,77.2
same,SPOT peptide array binding signal intensity,ScAbp1,452
same,SPOT peptide array binding signal intensity,ScBbc1,267
same,SPOT peptide array binding signal intensity,ScBem1-D1,≤ 0
same,SPOT peptide array binding signal intensity,ScBzz1-D1,257
same,SPOT peptide array binding signal intensity,ScBzz1-D2,36
same,SPOT peptide array binding signal intensity,ScCyk3,6.5
same,SPOT peptide array binding signal intensity,ScFus1,3.5
same,SPOT peptide array binding signal intensity,ScHof1,482
same,SPOT peptide array binding signal intensity,ScHse1,169
same,SPOT peptide array binding signal intensity,ScLsb1,438
same,SPOT peptide array binding signal intensity,ScLsb2,438
same,SPOT peptide array binding signal intensity,ScLsb3,2990
same,SPOT peptide array binding signal intensity,ScLsb4,2100
same,SPOT peptide array binding signal intensity,ScMyo3,1670
same,SPOT peptide array binding signal intensity,ScMyo5,864
same,SPOT peptide array binding signal intensity,ScNbp2,622
same,SPOT peptide array binding signal intensity,ScPex13,1050
same,SPOT peptide array binding signal intensity,ScRvs167,3210
same,SPOT peptide array binding signal intensity,ScSho1,1100
same,SPOT peptide array binding signal intensity,ScSla1-D1-D2,2820
same,SPOT peptide array binding signal intensity,ScSla1-D3,9
same,SPOT peptide array binding signal intensity,SpAbp1-D1,2280
same,SPOT peptide array binding signal intensity,SpBbc1,19.2
same,SPOT peptide array binding signal intensity,SpBzz1-D1,3360
same,SPOT peptide array binding signal intensity,SpBzz1-D2,1490
same,SPOT peptide array binding signal intensity,SpCyk3,17
same,SPOT peptide array binding signal intensity,SpHof1,248
same,SPOT peptide array binding signal intensity,SpHof1-2,231
same,SPOT peptide array binding signal intensity,SpHof1-3,1500
same,SPOT peptide array binding signal intensity,SpHse1,67.5
same,SPOT peptide array binding signal intensity,SpLsb1,870
same,SPOT peptide array binding signal intensity,SpLsb4,6010
same,SPOT peptide array binding signal intensity,SpMyo1,502
same,SPOT peptide array binding signal intensity,SpNbp2,26
same,SPOT peptide array binding signal intensity,SpPex13,35
same,SPOT peptide array binding signal intensity,SpRvs167,2550
same,SPOT peptide array binding signal intensity,SpSla1-D1-D2,993
same,SPOT peptide array binding signal intensity,SpSla1-D3,0.5
